Source: PubChem
The list is not random: actives were taken first. Their share in the collection is about 19%.
TDP1 cell noCPT = qHTS for Inhibitors of human tyrosyl-DNA phosphodiesterase 1 (TDP1): qHTS in cells in absence of CPT; hit rate 15% among 420,000; DT40 Tdp1-/- hTDP1 cells, no CPT, ATP luminescence, 48 h; Potency, µM (top dose mostly 46.2 µM), for the others: top-dose activity change, negative = growth inhibition, hits mostly inhibitors; AID 686978, 2013; further: potency means the concentration at half of the fitted maximal effect; nearly all actives have a fitted effect of over 55% in size
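Cells were dispensed at 400 per well, compounds added by pin tool, plates incubated ≥48 hr at 37 °C, then CellTiter-Glo added for 30 min at room temperature before luminescence reading. Line: DT40 Tdp1-/- complemented with hTDP1; camptothecin omitted.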
IL1B secr inh = blocks inflammasome-driven IL-1 beta release | activity change, % at 57.5 µM | THP-1 LPS/ATP IL-1B secretion, AlphaLISA, 16 h; hits give low values | hit rate 4.7% among 360,000; in the data active means activity change below about -50%; inconclusive means mostly about -30% to -49%
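Secreted IL-1B measured by AlphaLISA bead assay after 16 h compound exposure of THP-1 cells; compounds (final up to 57.5 uM) added 1 h before LPS (250 ng/mL) and ATP (1.25 mM) stimulation; lower signal means less secretion.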
HT1080 IDH1KD tx = kills HT-1080 cells with IDH1 knockdown; HT-1080 IDH1 knockdown viability, ATP luminescence, 48 h; Potency, µM (doses to about 46.1 µM), inactives show at the top dose activity, negative = toxicity, hits mostly cytotoxic; hit rate 2% among 360,000; AID 686971;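 further: potency means the concentration at half of the fitted maximal effect; 0% = DMSO wells and -100% = cell-free medium wells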
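Assay cells: HT-1080 with IDH1 knockdown, 750 per well, RPMI/5% FBS. Exposure: 48 h at 37 °C following 2 h pre-incubation. Read: CellTiter-Glo luminescence; fitted concentration-response, curve class assigned.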
DT40 TDP1 CPT = DT40-hTDP1 cell growth loss with CPT; chicken DT40 Tdp1-/-;hTDP1 cells + 20 nM CPT, ATP luminescence, 48 h; Potency, µM (top dose mostly 46.2 µM), without a hit: at the top dose activity change, negative = growth inhibition, usual class: inhibitors; hit rate 12% among 420,000; further: potency means the concentration at half of the fitted maximal effect; nearly all actives have a fitted effect of over 55% in size
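Chicken DT40 Tdp1-/- cells complemented with human TDP1, 400 cells/well, exposed to compounds plus 20 nM camptothecin for at least 48 h at 37 C; viability read as ATP content by CellTiter-Glo luminescence.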
HT1080NT lethal = kills 2HG-producing HT-1080-NT fibrosarcoma cells; HT-1080-NT fibrosarcoma viability, CellTiter-Glo ATP luminescence, 48 h; Potency, µM (highest dose often 46.1 µM), for inactives: top-dose activity, negative = less viability, most hits filed as cytotoxic; hit rate 1.6% among 360,000; AID 686970;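 further: NT is the 2HG producing partner of a matched IDH1 knockdown line; potency means the concentration at half of the fitted maximal effect; 0% = DMSO-treated cells and -100% = media-only wells without cells; nearly all actives have a fitted effect of over 55% in size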
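Compounds were tested in concentration-response format on HT-1080-NT cells for 48 hours at 37 degrees C. Cell viability came from CellTiter-Glo luminescence; curves were classified by r2, response magnitude and activity.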
Numbers without * were called inactive; ? = inconclusive; nt = no result shown; [ ] = dose if it differs, or a comment. Unless noted, the call rests on the fitted dose curve; in most records, active means well fitted curve in the direction sought with a large enough effect; inconclusive means small, poorly fitted or top-dose-only effect, or another doubt; inactive means no such curve, though single readings can be large; an effect the other way counts as inactive or inconclusive. Unless noted, on the % scale 0 is the no-effect control and ±100 the full control effect.

SMILES | TDP1 cell noCPT | IL1B secr inh | HT1080 IDH1KD tx | DT40 TDP1 CPT | HT1080NT lethal
CC(=O)N1c2ccc(S(=O)(=O)NCCC(=O)Nc3ccc(OC(F)(F)F)cc3)cc2CC1C (centres undefined) | ? | 21.0 | -0.5% | 18.4µM* | 1.4%
CCCCN(C(=O)c1cnccn1)c1c(N)n(CCC)c(=O)[nH]c1=O | 4.5% | 17.1 | 5.9% | -3.7% | 6.4%
O=[N+]([O-])c1ccccc1S(=O)(=O)NC1CCCCCCC1 | 16.4µM* | 3.8 | -2.7% | -22.3% | -4.8%
CCC(C(=O)NC(C)(C)C)n1c(-c2ccc(C)cc2)nc2ccccc21 (centres undefined) | -26.5% | 1.1 | -1.1% | -29.1% | 17.8%
Cc1ccccc1C(=O)N1CCC[C@@H]1C(=O)N1CCC[C@H]1C(=O)NCc1ccncc1 | -18.0% | 30.3 | 7.3% | -3.5% | 0.5%
COc1ccc(-c2cc(C(=O)N3CCCCC3)c3ccccc3n2)cc1 | ? | -25.5 | -1.2% | 16.4µM* | -6.8%
FC(F)(F)c1ccc(Nc2nnnc3ccccc23)cc1 | 3.66µM* | -2.1 | 3.0% | ? | 19.2%
O=C(O)CC1NC(=O)N(C2CCCCC2)C1=O (centres undefined) | 21.8% | 0.0 | 13.2% | 3.8% | 9.8%
Cc1nn2c(-c3ccc(S(=O)(=O)N4CCN(C)CC4)o3)nnc2c2ccccc12 | -3.6% | -19.9 | -14.9% | -9.4% | -2.5%
CCOC(=O)C1CCC(CN(Cc2ccc(OC)cc2)S(=O)(=O)c2ccc(C)cc2)CC1 (centres undefined) | 13µM* | nt | nt | 20.6µM* | nt
O=C(COC(=O)CCc1nc2ccccc2s1)NCc1ccco1 | -2.3% | -1.3 | 14.6% | 0.4% | 19.4%
CC(c1nc2ccccc2c(=O)[nH]1)N1CCN(S(=O)(=O)c2ccc(F)c(Cl)c2)CC1 (centres undefined) | ? | -4.2 | -16.7% | 18.4µM* | -19.9%
O=C(Nc1ccc(NC(=O)C2CCCCC2)nc1)c1cccs1 | 11.6µM* | -22.5 | -2.4% | ? | -5.7%
COc1cccc(NC(=O)C2CCCN(S(=O)(=O)c3c(C)nn(C)c3C)C2)c1 (centres undefined) | 14.6µM* | nt | nt | ? | nt
Cc1ccc(S(=O)(=O)N(CCC(=O)NCc2ccc(S(N)(=O)=O)cc2)c2ccccc2)cc1 | -13.2% | -13.3 | 0.6% | -0.2% | 5.1%
CCN(c1ccccc1)S(=O)(=O)c1cc(C(=O)OCC(=O)c2c(N)n(C)c(=O)n(C)c2=O)ccc1C | 23.1µM* | 0.0 | -2.9% | 9.2µM* | -2.7%
Cc1nc2ncnn2c(N2CCN(C(c3ccccc3)c3ccccc3)CC2)c1C | 13µM* | -8.3 | ? | 20.6µM* | -15.4%
O=C(O)CCN1C(=O)c2ccc(NC(=O)CCc3ccccc3)cc2C1=O | -0.6% | 6.8 | 2.0% | 15.2% | 1.3%
Cc1ccc(CNC(=O)[C@]2(C)CCC[C@@]3(C)C4CC[C@@]5(C)C[C@]4(CCC32)CC5=O)cc1 (some centres undefined) | ? | 29.2 | -7.0% | ? | -10.6%
COc1cc(/C=N/N(C)S(=O)(=O)c2ccc(C)cc2)cc([N+](=O)[O-])c1O | -13.6% | 13.3 | 0.7% | 3.9% | 19.3%
CCCn1c(SC(C)C(=O)NC2CC2)nnc1-c1ccncc1 (centres undefined) | 17.7% | 0.0 | 1.1% | -10.7% | 0.8%
CCN(c1ccc(C)cc1)S(=O)(=O)c1nnc(NC(=O)C2CCCCC2)s1 | 10.3µM* | nt | nt | ? | nt
Cc1cccc(NC(=O)NNC(=O)COc2ccc([N+](=O)[O-])cc2)c1C | -10.8% | 7.6 | -8.3% | 1.5% | -6.7%
O=C(/C=C/c1ccc2c(c1)OCO2)NCCS(=O)(=O)N1CCN(c2ccccc2)CC1 | ? | -15.0 | 7.31µM* | -29.4% | ?
COc1ccc(NC(=O)c2csnn2)cc1 | -24.1% | nt | nt | 1.6% | nt
Cc1ccc(NC(=S)NNC(=O)CSc2nc3ccccc3c(=O)n2-c2ccc(C)cc2)cc1 | 16.4µM* | 11.0 | -7.1% | -29.2% | -7.3%
CCCN(CCC)C(=O)Cn1c(=O)n(-c2cccc(C)c2)c(=O)c2c1c1cc(OC)ccc1n2C | 23.1µM* | nt | nt | 14.6µM* | nt
CC(=O)N1CCc2c(sc3c2c(=O)n(Cc2ccccc2)c(=O)n3Cc2cc(C)ccc2C)C1 | 20.6µM* | nt | nt | 16.4µM* | nt
CC(C)(C)C(=O)NC(=S)Nc1sc2c(c1C#N)CCCCC2 | 23.1µM* | -2.6 | -24.1% | ? | -20.0%
